Hit rate of the full screen: of about 63,000 compounds, about 1,100 (1.7%) were called active. Rule as the data show it: active = cytotoxicity above about 50%; inactive = the rest. The sample as a whole holds a higher share of actives than the screen did. Results with a measured potency or affinity are listed apart.
test: HPDE-C7 pancreatic duct cell viability loss – fluorescence, HTS (AID 430); settings: HPDE-C7 pancreatic duct cells viability, at 10 µM, hits give high values;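 also: cells exposed to compound for 48 hours before viability readout; 0% = vehicle and 100% = reference cytotoxic drug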

Row | Structure (SMILES) | cytotoxicity
1 | O=C(NC1CCCCC1)c1ccc(CS(=O)(=O)Cc2ccccc2F)o1 | -6.3% (inactive)
2 | COc1ccc(Cl)cc1NC(=O)N1CCN(S(C)(=O)=O)CC1 | -6.5% (inactive)
3 | CCOc1ccc2[nH]c(=O)c(CN(CCO)C(=O)c3ccc(Br)cc3)cc2c1 | 6.1% (inactive)
4 | c1ccc(N2CCOCC2)c(Nc2nc3ccccc3n3cnnc23)c1 | -9.9% (inactive)
5 | COC(=O)CCSCC(=O)Nc1cc(C)on1 | -18% (inactive)
6 | COc1cccc(-c2noc(CCC(=O)Nc3cccnc3)n2)c1 | 2% (inactive)
7 | COc1ccccc1CN(Cc1ccco1)S(=O)(=O)c1ccc(-n2cnnn2)c(OC)c1 | 19.4% (inactive)
8 | CCOC(=O)C1(C)NC(c2ccc(N(C)C)cc2)C2C(=O)N(CC)C(=O)C21 (configuration not stated) | -12.4% (inactive)
9 | COc1cc(NC(=O)Cc2nn(C)c(=O)c3ccccc23)cc(OC)c1 | 19.8% (inactive)
10 | CC(C)C(NC(=O)OCc1ccccc1)C(=O)NCC(=O)OC(C)(C)C (configuration not stated) | 5.4% (inactive)
11 | COc1ccccc1CC(=O)N1CCN(c2cccc(C(F)(F)F)c2)CC1 | -10.2% (inactive)
12 | CCOc1ccc(N=C(NC#N)SC)cc1 | -2.8% (inactive)
13 | COc1ccccc1-c1cc(C(F)(F)F)nc(S(=O)(=O)CCCC(=O)Nc2cc(C)on2)n1 | 38.2% (inactive)
14 | CCc1n[nH]c2c1/C(=N\O)CC(c1ccccc1)C2 (configuration not stated) | -1.4% (inactive)
15 | COc1cc(S(=O)(=O)N2CCCCC2)ccc1NC(=O)c1ccc(F)cc1 | -7.1% (inactive)
16 | Cc1ccc(C)c(Oc2nnnn2-c2ccccc2)c1 | -0.9% (inactive)
17 | Cc1onc(-c2ccccc2)c1C(=O)NCc1cccnc1 | 4.9% (inactive)
18 | Cc1cccc2cc3c(nc12)SC(=NCC1CCCO1)N(Cc1ccco1)C3 (configuration not stated) | 53.7% (active)
19 | COc1ccc(C)cc1NS(=O)(=O)c1ccc(NS(=O)(=O)c2ccc(NC(C)=O)cc2)cc1 | -5.6% (inactive)
20 | COc1ccccc1N1CCN(c2cc(N3CCCC3)nc(C)n2)CC1 | 2.7% (inactive)
21 | CCOc1ccccc1C1CC(=O)NC2=C1C(=O)CCC2 (configuration not stated) | 30.3% (inactive)
22 | COc1ccccc1NC(=O)Nn1cnnc1 | -17.6% (inactive)
23 | CC1=C(C(N)=O)C(c2ccccn2)n2nc(-c3ccccc3Cl)nc2N1 (configuration not stated) | 13.8% (inactive)
24 | Cc1ccc(CNC(=O)c2cc3c(=O)n4ccccc4nc3n(Cc3ccco3)c2=N)cc1 | 104% (active)
25 | COC(=O)c1ccc(COC(=O)c2ccc(-n3cnnn3)cc2)o1 | -1.9% (inactive)
26 | CCOC(=O)Cc1nnc(NC(=O)Nc2ccccc2)s1 | 5% (inactive)

Row | Structure (SMILES) | cytotoxicity
27 | CCCn1c(CNc2ccc(Br)cc2)nc2ccccc21 | 50.8% (active)
28 | Cc1nc(SCC(=O)NCc2ccco2)c2c3c(sc2n1)CCCC3 | -4.3% (inactive)
29 | Cc1ccccc1-c1noc(-c2ccc(O)cc2)n1 | 52.8% (active)
30 | COc1cc2c(=O)n(Cc3ccco3)c(=O)n(CC(=O)c3ccc(Br)cc3)c2cc1OC | 86% (active)
31 | Cc1cc(NC(=O)c2cc(-c3cccnc3)nc3c(C)c(C)ccc23)no1 | 22.3% (inactive)
32 | O=C(Cc1ccccc1)N1CCC(C(=O)N2CCN(c3ccc(F)cc3)CC2)CC1 | -6.7% (inactive)
33 | Cc1ccccc1NC(=O)C1CCCN(S(=O)(=O)c2cnc[nH]2)C1 (configuration not stated) | -5.3% (inactive)
34 | COc1ccc(N(CC(=O)Nc2cc(C)ccc2OC)S(=O)(=O)c2c(C)noc2C)cc1 | 11.2% (inactive)
35 | O=C(N1CCOCC1)N1CCN(Cc2ccccc2)CC1 | 4.1% (inactive)
36 | Cc1ccc(C)c(N2CCN(C(=O)c3ccc(NS(=O)(=O)c4c(C)noc4C)cc3)CC2)c1 | 41.2% (inactive)
37 | Oc1ccc2cccnc2c1 | -7.4% (inactive)
38 | COc1ccc(-c2nnc(COc3ccc4ccccc4c3)o2)cc1OC | 4.4% (inactive)
39 | COc1cc(-c2nnc(-c3cccs3)o2)cc(OC)c1OC | -21.3% (inactive)
40 | NS(=O)(=O)c1ccc(Nc2nc(-c3ccc(O)cc3)cs2)cc1 | -1.2% (inactive)
41 | O=C1c2ccccc2C(=O)N1CCCc1nc(-c2cccnc2)no1 | 6.9% (inactive)
42 | CCOc1ccc(S(=O)(=O)Nc2cc(OC)ccc2OC)cc1 | 73.1% (active)
43 | Cc1cc(C)n(-c2nnc(C)n2/N=C/c2ccccc2OCc2ccccc2Cl)n1 | 34.5% (inactive)
44 | CCOC(=O)C1CCCN(C2CC(=O)N(c3ccc(C)c(C)c3)C2=O)C1 (configuration not stated) | -3.2% (inactive)
45 | CC(C)COC(=O)C(C#N)c1nc2ccccc2nc1N1CCN(Cc2ccccc2)CC1 (configuration not stated) | -14% (inactive)
46 | Cn1c(NCCO)nc2c(c1=O)C1(CCCCC1)Cc1ccccc1-2 | 8.3% (inactive)
47 | O=C(Nc1ccccc1C(F)(F)F)c1cc(-c2cccc(O)c2)on1 | -6.5% (inactive)
48 | CCN1CCN(c2ccc(NC(=O)COc3ccccc3Cl)cc2)CC1 | -13.4% (inactive)
49 | CCC1(CC)Nc2ccccc2C(=O)N1c1ccc(NC(C)=O)cc1 | 10.6% (inactive)
50 | COC(=O)Cn1c2ccc(F)cc2c2nc(C)sc21 | -12.3% (inactive)
51 | Oc1c(CN2CCOCC2)cc(COCc2ccccc2)c2cccnc12 | 60.7% (active)
52 | O=c1cc(-c2ccccc2)c2ccccc2[nH]1 | -20.9% (inactive)

Row | Structure (SMILES) | cytotoxicity
53 | COc1cccc(-c2nc(CS(=O)CC(=O)NC3CC3)c(C)o2)c1 (configuration not stated) | -3% (inactive)
54 | CCOC(=O)Cn1c(-c2nonc2NC(=O)c2ccccc2F)nc2ccccc21 | 41.5% (inactive)
55 | Cc1nn(-c2ccccc2)c(N2CCCC2)c1/C=N/n1cnc2scc(-c3ccccc3)c2c1=O | 24.5% (inactive)
56 | CCCOc1ccccc1C1CC(=O)Nc2cc3c(cc21)OCO3 (configuration not stated) | 54.1% (active)
57 | CCOC(=O)CN(Cc1ccccc1)S(=O)(=O)c1ccc(NC(C)=O)cc1 | -2.7% (inactive)
58 | O=C(c1ccc(S(=O)(=O)N2CCC(c3nc4ccccc4s3)CC2)cc1)N1CCOCC1 | 1.1% (inactive)
59 | COc1cc(S(=O)(=O)n2nnc3ccccc32)c(OC)cc1Cl | 60.8% (active)
60 | Cc1[nH]c(=O)[nH]c(=O)c1NC(=O)CSc1ncccc1-c1nc2ccccc2[nH]1 | 3% (inactive)
61 | CC(=O)N1CCN(C2c3cccc4cccc(c34)C2NS(=O)(=O)c2ccccc2)CC1 (configuration not stated) | -18.7% (inactive)
62 | CC(=O)C(C(C)=O)c1c(Cl)c(O)c(O)c2c(C(=O)c3ccccc3)coc12 | 82.2% (active)
63 | CN1CCN(C(=O)CSc2nc(-c3cccs3)ccc2C#N)CC1 | 15.3% (inactive)
64 | CCOCCOC(=O)COc1ccc(N2C(=O)c3ccccc3C2=O)cc1 | -18.5% (inactive)
65 | Cc1ccc(Nc2nc(CSc3nnnn3-c3ccccc3)cc(=O)[nH]2)cc1 | 12% (inactive)
66 | CCN(CC)C(=O)CSc1nc(C)cc(-c2cccs2)c1C#N | 9.8% (inactive)
67 | O=C(Sc1nnnn1C1CCCCC1)c1cccs1 | -11.4% (inactive)
68 | CCOC(=O)C1CCCN(Cc2ccc(OC)cc2OC)C1 (configuration not stated) | 8.6% (inactive)
69 | COc1ccc(OC)c(S(=O)(=O)n2nc(-c3ccccc3)cc2N)c1 | -13.7% (inactive)
70 | CCCCN(CCCC)S(=O)(=O)c1ccc(C(=O)Nc2nnc(COC)o2)cc1 | 75.3% (active)
71 | O=C1CC(c2cccnc2)c2cc3c(cc2N1)OCCO3 (configuration not stated) | 5.1% (inactive)
72 | O=S(=O)(c1ccc(Oc2ccc(-c3nnco3)cc2)nc1)N1CCC(Cc2ccccc2)CC1 | 62.7% (active)
73 | COCCN(CCOC)S(=O)(=O)c1ccc(C(=O)Nc2nnc(C)o2)cc1 | -6.2% (inactive)
74 | CCOc1ccc2[nH]c(=O)c(CN(Cc3ccccc3)C(=O)N3CCCC3)cc2c1 | -4.5% (inactive)
75 | N#CCCCN1C(=O)C(O)(CC(=O)c2ccc3c(c2)OCCO3)c2ccccc21 (configuration not stated) | -27.8% (inactive)
76 | CCC(C)[C@@H](NC(=O)OC(C)(C)C)c1nnc(S(=O)(=O)Cc2cccc(C)c2)o1 (some centres not stated) | 5.7% (inactive)
77 | CCOc1ccc(-c2nnc(SCC(=O)N(CC)CC)n2N)cc1 | -5.3% (inactive)
78 | Cc1ccc(C(=O)Nc2cccc(C(=O)NCc3ccco3)c2)cc1 | 62.7% (active)

Row | Structure (SMILES) | cytotoxicity
79 | CN(c1ccc(O)cc1)c1nc(-c2ccccc2)cs1 | 8% (inactive)
80 | Cc1ccc(S(=O)(=O)c2c(C)nn(C(C)(C)C)c2OC(=O)c2ccco2)cc1 | 14.5% (inactive)
81 | CC(Sc1nnc(Cn2c(=O)sc3ccccc32)n1C)c1ccccc1 (configuration not stated) | -13.8% (inactive)
82 | O=C(NCc1nc2ncc(Br)cc2[nH]1)c1ccccc1 | -4.4% (inactive)
83 | Cc1ccc(O)c(C(=O)c2cnc3c(c2)CN(CCC(C)C)C(=O)N3)c1 | -5.5% (inactive)
84 | CC(C)c1nnc(NC(=O)c2c(O)c3cccc4c3n(c2=O)CCC4)s1 | 46.3% (inactive)
85 | COc1ccc(CCNc2nnc(Sc3nnnn3-c3ccccc3)s2)cc1OC | 53.9% (active)
86 | CCn1c(SCC(=O)Nc2ccc3c(c2)c2ccccc2n3CC)nnc1-c1ccco1 | 49% (inactive)
87 | CCS(=O)(=O)N1Cc2ccccc2CC1C(=O)Nc1nc2ccccc2[nH]1 (configuration not stated) | 6.5% (inactive)
88 | COc1cc(/C=C/C2=NC(=O)C(C)(C)O2)ccc1O | 53.4% (active)
89 | Cc1ccc2cccc(S(=O)(=O)N3CCN(c4cccc(Cl)c4)CC3)c2n1 | 7% (inactive)
90 | O=C(NCC(c1cccnc1)N1CCOCC1)c1cccs1 (configuration not stated) | -33.1% (inactive)
91 | CS(=O)(=O)N1CCc2cc(S(=O)(=O)N3CCN(Cc4ccc5c(c4)OCO5)CC3)ccc21 | 6.1% (inactive)
92 | CCOC(=O)c1[nH]c(C)c(C(=O)NC(C)CC)c1C (configuration not stated) | 1.4% (inactive)
93 | CSc1ccc(C2C(C#N)=C(N)Oc3c2ccc(=O)c2c(C)oc(C)c32)cc1 (configuration not stated) | -8.9% (inactive)
94 | Cc1oc(-c2ccc(Cl)cc2)nc1CN1CCC(C(=O)NCc2cccnc2)CC1 | -28.8% (inactive)
95 | O=C(c1ccco1)N1CCN(C(=O)c2cnn3c2NC(c2cccs2)CC3C(F)(F)F)CC1 (configuration not stated) | -5% (inactive)
96 | CCOC(=O)COc1cccc2c(=O)n(CC(=O)NCc3ccc4c(c3)OCO4)ccc12 | 60.6% (active)
97 | COC(=O)CCC(=O)Oc1ccc(OC(=O)CCC(=O)OC)cc1 | 31.7% (inactive)
98 | O=C(COc1cccc(NC(=O)c2ccco2)c1)c1ccc(F)cc1 | -13.8% (inactive)
99 | CCOC(=O)c1[nH]c(C)c(C(=O)Nc2cccc(Cl)c2C)c1C | 43.9% (inactive)
100 | Cc1ccc(C(=O)CSC2=C(C#N)C(c3ccco3)C3=C(CC(C)(C)CC3=O)N2)cc1 (configuration not stated) | 7.1% (inactive)
101 | Cc1ccc2[nH]c(=O)c(CN(CCc3ccccc3)C(=O)N3CCOCC3)cc2c1 | 5.9% (inactive)
102 | CC(=O)Nc1sc(N)nc1-c1ccccc1 | 3.9% (inactive)
